Source: PubChem
Hits are enriched below; roughly 5.8% of the tested compounds scored in any of these assays.
PINK1 modulator = PINK1 expression modulation; PINK1 immunofluorescence, high-content cytometry, 24 h; Potency, µM (doses to about 76.6 µM), for inactives: at the highest dose activation (PINK1 increase), usual class: activators; 410,000 tested, 0.2% active; active = well fitted activation curve with a large enough effect; inconclusive = small, poorly fitted or top-dose-only effect; cell line not stated here; note: % of control where 0% means no effect; nearly all actives have a fitted effect of over 65% in size
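PINK1 protein level read as immunofluorescence by microplate cytometer in a fixed, stained stable cell line after 24 h exposure to five compound concentrations, with CCCP as control.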
MCF10A rereplic = inducers of DNA re-replication in MCF 10A breast cells | MCF 10A DNA re-replication, Hoechst nuclear intensity, 48 h | Potency, µM (titrated, usually from 46.1 µM), without a hit: at the top dose activity, positive = re-replication, most hits filed as activators | 350,000 tested, 2.9% active; note: % of control where 0% means no effect; nearly all actives have a fitted effect of over 50% in size
KB-V1 cytotox = KB-V1 MDR subline cytotoxicity. Potency, µM (titrated, usually from 46.1 µM), actives largely listed as cytotoxic. 400,000 tested, 3.4% active. KB-V1 MDR cells viability, CellTiter-Glo, 72 h; note: % is set by controls: 0 for no effect and ±100 for the full control effect; nearly all actives have a fitted effect of over 60% in size
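Compound-treated KB-V1 multidrug-resistant cells, 72 h, 37 degrees C; viability by CellTiter-Glo. Fitted qHTS curves give the values.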
12-LOX inh = blocks human arachidonate 12S-lipoxygenase. purified 12hLO, xylenol orange hydroperoxide absorbance. Potency, µM (highest dose often 108 µM), without a hit: at the top dose activity change, negative = inhibition, hits mostly inhibitors. 580,000 tested, 1.1% active. AID 1671190; note: % is set by controls: 0 for no effect and ±100 for the full control effect
Target sequence (P18054 whole entry, looked up): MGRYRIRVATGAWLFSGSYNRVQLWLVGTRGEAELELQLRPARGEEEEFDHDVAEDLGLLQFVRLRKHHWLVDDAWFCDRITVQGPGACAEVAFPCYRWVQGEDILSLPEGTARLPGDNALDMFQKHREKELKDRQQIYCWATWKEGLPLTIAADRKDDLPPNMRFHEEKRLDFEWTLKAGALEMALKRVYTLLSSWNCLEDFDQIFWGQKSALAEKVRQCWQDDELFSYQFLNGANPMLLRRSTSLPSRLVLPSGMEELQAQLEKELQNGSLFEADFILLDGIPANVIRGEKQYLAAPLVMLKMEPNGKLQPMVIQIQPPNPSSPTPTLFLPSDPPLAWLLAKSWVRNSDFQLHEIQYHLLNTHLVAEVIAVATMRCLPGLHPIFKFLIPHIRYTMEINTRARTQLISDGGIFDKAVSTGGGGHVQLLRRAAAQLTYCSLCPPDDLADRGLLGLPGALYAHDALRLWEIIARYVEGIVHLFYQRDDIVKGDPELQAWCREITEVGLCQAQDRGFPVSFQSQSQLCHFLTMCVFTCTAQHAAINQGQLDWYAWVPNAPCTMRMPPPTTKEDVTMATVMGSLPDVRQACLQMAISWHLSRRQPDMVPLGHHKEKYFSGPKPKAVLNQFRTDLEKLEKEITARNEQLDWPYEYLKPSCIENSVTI
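Purified human 12hLO (150 nM final) in 25 mM Hepes, 0.01% Triton X-100, pH 7.0 was preincubated 15 min at room temperature with compound. Then 40 uM arachidonic acid was added, 30 min. Hydroperoxide was read by Fe-XO absorbance ratio 573/405 nm.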
SW480 rereplic = inducers of DNA re-replication in SW480 colon cancer cells; SW480 DNA re-replication, Hoechst DNA content imaging, 48 h; 340,000 tested, 1.8% active; Potency, µM (series often up to 46.1 µM), without a hit: at the highest dose re-replication activation, usual class: activators; note: % of control where 0% means no effect; nearly all actives have a fitted effect of over 55% in size
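Treated cells incubate 48 hr (37 C, 5% CO2), are stained 40 min with Hoechst, and nuclear fluorescence is enumerated; a rise in nuclei with high DNA signal marks re-replication.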
KB-3-1 tox = kills parental KB-3-1 adenocarcinoma cells; KB-3-1 viability, CellTiter-Glo ATP luminescence, 72 h; 400,000 tested, 1.4% active; AID 1347075; Potency, µM (top dose mostly 46.1 µM), most hits filed as cytotoxic; note: % is set by controls: 0 for no effect and ±100 for the full control effect; nearly all actives have a fitted effect of over 60% in size
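Screening of KB-3-1 cells (DMEM, 10% FBS, phenol-red free) ran from lowest to highest compound concentration; after 72 h at 37 °C viability was read luminescently and curves fitted.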
Numbers without * were called inactive; i = inactive; u = inconclusive; x = no result given; ! = a repeat was not active; [ ] = remark or other dose. Unless noted, calls come from the whole dose curve; as a rule, active = well fitted curve in the direction sought with a large enough effect; inconclusive = small, poorly fitted or top-dose-only effect, or another doubt; inactive = no such curve, though single readings can be large; an effect the other way counts as inactive or inconclusive. Potency is the fitted concentration of half-maximal effect.

SMILES	PINK1 modulator	MCF10A rereplic	KB-V1 cytotox	12-LOX inh	SW480 rereplic	KB-3-1 tox
Cc1cnc(C(=O)N(C)Cc2ccc(Br)o2)cn1	x	x	x	-10.7%	x	x
Cc1ccc(C)c(S(=O)(=O)N2CCCCC2CCNC(=O)C(=O)NCc2ccccn2)c1 (stereo unspecified)	-0.1%	3.4%	u	18.8%	-8.8%	i
Cc1cc(N2CCN(c3ccccc3)CC2)nc(-n2nc(C)cc2C)n1	10.0%[38.3 µM]	u	2.59µM*	17.1%	u	i
CC1CCC(NC(=O)COC(=O)c2cc3ccccc3[nH]2)CC1 (stereo unspecified)	x	x	x	-1.7%	x	x
CS(=O)(=O)N1CCCC(C(=O)NCCc2ccccc2)C1 (stereo unspecified)	-0.3%[38.3 µM]	u	i	6.4%	16.4µM*	i
COc1ccccc1-c1[nH]ncc1CN1CCCN(S(=O)(=O)c2ccccc2)CCC(=O)NCC1	x	x	x	32.3%	x	x
C/C(=N\NS(=O)(=O)c1ccc(Br)cc1)c1ccncc1	1.6%	8.5%	i	31.6µM*	3.7%	i
CCN(CC)C(=O)c1ccc2oc(CN3CCN(C(=O)Nc4ccc(C)c(F)c4)CC3)nc2c1	x	x	x	13.1%	x	x
COc1cc2nc(CSCC(=O)NC3CC(C)(C)NC(C)(C)C3)[nH]c(=O)c2cc1OC	x	x	x	-15.2%	x	x
CCCCOc1ccc(CN=C(N)N)cc1Cl	2.9%	u	i	0.0%	19.5%	u
Cc1ccc(-c2csc3ncnc(-n4cnc5ccccc54)c23)cc1	5.2%	9.2µM*	u	-19.1%	u	u
Cc1ccccc1NC(=O)C(C#N)=C1CCCCCCC1	x	x	x	-26.9%	x	x
O=C(/C=C/c1cccc(Cl)c1)NNC(=O)c1ccncc1	1.0%	3.7%	i	113.7%	-4.3%	u
COc1ccccc1C(=O)NNS(=O)(=O)c1ccc(F)cc1	0.7%	-10.0%	i	u	-11.3%	i
Cc1ccc(C(=O)OCC(=O)c2ccco2)s1	x	x	x	31.6µM*	x	x
CCOC(=O)c1cc(C(C)=O)n2ccccc12	4.2%[38.3 µM]	26.3%	i	-7.4%	-10.9%	i
CCCC1CCc2c(sc(N)c2C(N)=O)C1 (stereo unspecified)	-0.8%	u	16.4µM*	u	0.2%	i
CCOC(=O)C1=C(CN(CC)Cc2ccccc2)NC(=O)NC1c1ccc(Cl)cc1 (stereo unspecified)	u	x	i	22.4µM*!	x	i
O=C(NNC(=O)c1ccccc1Br)c1ccc(SCC2CCCO2)c([N+](=O)[O-])c1 (stereo unspecified)	-1.3%[38.3 µM]	u	23.1µM*	2.3%	0.8%	i
FC(F)Oc1ccc(NC(=S)NC2CCSc3ccccc32)cc1 (stereo unspecified)	u	-36.7%	x	u	8.3%	x
O=C1/C(=C\c2ccco2)CCC/C1=C\c1ccco1	u	20.6µM*	i	25.1µM*	u	i
Cc1ccccc1NS(=O)(=O)c1ccc(C(=O)NCC(c2ccco2)N(C)C)cc1 (stereo unspecified)	-1.5%	u	14.6µM*	0.0%	1.8%	i
COc1ccc(C(=O)Nc2ccc(C)c3ncccc23)c(OC)c1	x	x	x	0.1%	x	x
O=C(COC(=O)CCC(=O)c1ccc(F)cc1)NC1CCCCCC1	x	x	x	-3.7%	x	x
O=S(=O)(c1ccc(Cl)cc1)c1nc(-c2cccc(Br)c2)oc1NCc1ccccc1	1.6%	x	16.4µM*	u	x	u
SMILES	PINK1 modulator	MCF10A rereplic	KB-V1 cytotox	12-LOX inh	SW480 rereplic	KB-3-1 tox
CC(NC(=O)c1ccsc1)C1CCCO1 (stereo unspecified)	x	x	x	-18.1%	x	x
CCOc1ccc(OCC(O)CNC2CCN(Cc3ccccc3)CC2)cc1 (stereo unspecified)	-0.1%	u	16.4µM*	8.1%	u	u
CCc1noc(C)c1C(=O)N1CC(C)OC(C)C1 (stereo unspecified)	0.3%	0.9%	i	436.5%	-5.4%	i
CCCCCCCCCS(=O)(=O)N/N=C/c1cccc([N+](=O)[O-])c1	8.8%[38.3 µM]	14.6µM*	i	u	0.4%	i
CN1CCN(CCCN2c3ccccc3Sc3ccc(Cl)cc32)CC1	-0.9%	11.6µM*	16.4µM*!	u	38.1%	u
CCOC(=O)Nc1oc2ccccc2c(=O)c1CN1CCOCC1	3.1%	16.4µM*	i	2.5%	-4.2%	i
Cc1ccccc1NC(=O)C(C)N1CCC(C(=O)NCc2ccccc2)CC1 (stereo unspecified)	x	x	x	12.1%	x	x
Nc1nccnc1C(=O)NCCc1cccc(Cl)c1	x	x	x	26.4%	x	x
COc1ccc(C(=O)Nc2ccc3oc(C)nc3c2)c(O)c1	x	x	x	-16.0%	x	x
C=CCNCc1ccsc1	x	x	x	-23.6%	x	x
CC(=O)NC12CC3CC(C1)CC(C(=O)NCCc1ccc(F)cc1)(C3)C2	x	x	x	42.0%	x	x
CN(C)c1nc(C=C(C#N)C#N)c(Cl)n1-c1ccc(F)cc1	-1.4%	u	u	u	7.31µM*	u
CCc1cc2c(=O)[nH]c(-c3ccccn3)nc2s1	5.6%	11.6µM*	u	4.1%	6.51µM*	11.6µM*
COc1ccc2c(n1)Sc1nc3ccccc3nc1N2	u	20.6µM*	i	u	u	i
Cc1cccc(OC[C@H]2C[C@@H](NCc3cccc4c3OCO4)[C@H](O)[C@@H]2O)n1	x	x	x	20µM*	x	x
COc1cc(Nc2c(C#N)cnc3c(OC)cccc23)cc(OC)c1OC	x	x	x	3.16µM*	x	x
Clc1cccc(-n2cc(-c3ccccc3)c3c(N4CCCCC4)ncnc32)c1	1.1%	x	x	u	x	x
COc1ccccc1CN1C(=O)[C@@H]2Cc3c([nH]c4ccccc34)C(C)(C)N2C1=O	1.5%	26.6%	20.6µM*	-0.4%	-2.9%	u
COc1ccc(C(C)=O)cc1CC(=O)Nc1cc(C)ccc1C	x	x	x	-9.2%	x	x
CC(=O)Nc1ccc(NC(=O)c2ccc3c(c2)NC(=O)c2ccccc2S3)cc1	2.3%	x	u	3.5%	x	i
COC(=O)Cn1c(=NC(=O)c2cc(-c3cccs3)nc3ccccc23)sc2cc(S(N)(=O)=O)ccc21	2.7%	7.31µM*	u	-26.1%	u	i
